HDAC3 inhib = blocks human histone deacetylase 3 | inhibition, % at 8.3 µM | actives 0.15% (n = 320,000) | recombinant HDAC3, fluorogenic peptide/trypsin coupled, fluorescence; in the data active = inhibition above about 26%, passing the limit was not always enough; inconclusive = no clear call, values can overlap the other calls
p97 inhibitor = human p97 ATPase inhibition | recombinant p97 ATPase, Kinase-Glo ATP luminescence, 3 h | inhibition, % at 8 µM | actives 0.42% (n = 220,000) | AID 1481; in the data active = inhibition above about 15%
UBC9 SUMO inh = SUMOylation inhibition. P63279. HTRF SUMOylation assay, SAE1/SAE2 + UBC9, in vitro. inhibition, % at 35 µM. actives 0.36% (n = 290,000); in the data active = inhibition above about 50%, passing the limit was not always enough; inconclusive = no clear call, values can overlap the other calls
Target sequence (P63279 whole entry, looked up): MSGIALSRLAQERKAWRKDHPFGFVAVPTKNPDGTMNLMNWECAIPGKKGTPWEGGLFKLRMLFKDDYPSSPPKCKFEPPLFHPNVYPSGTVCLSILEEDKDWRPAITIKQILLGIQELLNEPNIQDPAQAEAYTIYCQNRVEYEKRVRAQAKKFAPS
G6PDH counter = inhibits Leuconostoc G6PDH, flagging false hits in G6PDH-based assays; Purified L. mesenteroides G6PDH, diaphorase/resazurin coupled fluorescence, 45 min; inhibition, % at 5 µM; actives 0.12% (n = 200,000); in the data active = inhibition above about 50%
PfM18AAP inh = blocks P. falciparum M18 aspartyl aminopeptidase. recombinant PfM18AAP, H-Glu-NHMec fluorogenic cleavage. inhibition, % at 7.35 µM. actives 1.2% (n = 290,000). AID 1822;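 active = inhibition above the campaign mean inhibition over all tested compounds plus 3 SD, cut at about 28% in these data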
PHOSPHO1 block = inhibitors of human PHOSPHO1 phosphatase. Q8TCT1. recombinant PHOSPHO1, absorbance phosphatase assay. inhibition, % at 13.3 µM. actives 1.1% (n = 290,000); in the data active = inhibition above about 60%
Target sequence (Q8TCT1 whole entry, looked up): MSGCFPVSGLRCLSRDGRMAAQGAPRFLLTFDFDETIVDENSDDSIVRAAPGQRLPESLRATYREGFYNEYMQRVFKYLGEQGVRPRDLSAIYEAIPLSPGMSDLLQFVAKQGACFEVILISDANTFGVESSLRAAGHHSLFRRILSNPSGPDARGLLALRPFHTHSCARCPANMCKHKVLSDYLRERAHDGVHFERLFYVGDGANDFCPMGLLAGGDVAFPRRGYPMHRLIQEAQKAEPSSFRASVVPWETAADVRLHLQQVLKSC
A number is an active result; i = inactive; ? = inconclusive; nt = not tested or not shown. In the library only some 2.5% were active in any assay of this set; here they are far more common.

SMILES	HDAC3 inhib	p97 inhibitor	UBC9 SUMO inh	G6PDH counter	PfM18AAP inh	PHOSPHO1 block
COc1ccc(Cn2nnnc2C(c2cc3ccc(OC)cc3[nH]c2=O)N2CCCCCC2)cc1 (configuration not stated)	i	i	i	i	i	86
Cc1ccc2c(SCC(=O)NCc3ccco3)nc(-c3ccc(F)cc3)nc2c1	i	i	59	i	i	i
O=C(/C=C/c1cccs1)NC(=S)NNC(=O)c1ccccc1O	i	i	i	i	i	i
N#CCc1nc2ccccc2c(=O)[nH]1	i	i	i	nt	i	i
CC(C)c1ccc(NC(=O)c2csnn2)cc1	i	i	i	i	i	i
O=C1NC(=S)N/C1=C/c1cc([N+](=O)[O-])ccc1O	i	i	i	i	i	82
COc1ccc(/C=N/N2C(=O)CSC2=S)cc1Br	i	nt	nt	nt	nt	nt
CCSc1nnc(NC(=O)CCNC(=O)c2ccccc2Cl)s1	i	nt	nt	nt	nt	nt
Cc1nc2ccc(NC(=O)c3ccc(C)c(S(=O)(=O)N4CCOCC4)c3)cc2s1	i	nt	nt	nt	nt	nt
COc1ccc(OC)c(S(=O)(=O)Nc2cc3c4c(c2)C(C)C(=O)N4CCC3)c1 (configuration not stated)	i	nt	nt	nt	nt	nt
COc1ccc(C)cc1N(CC(=O)Nc1ccc(S(=O)(=O)N2CCCC2)cc1)S(C)(=O)=O	i	nt	i	nt	i	i
CCN1CCN(Cc2c3ccccc3cc3ccccc23)CC1	i	nt	i	nt	i	i
COc1cccc(-c2csc(N3CCN(C(=O)Nc4ccc(Cl)cc4)CC3)n2)c1	nt	i	i	i	i	64.2
CC1(C)Cc2c(sc3c2c2ncnn2c2nnc(SCC(=O)NCc4ccco4)n32)CO1	i	i	i	i	i	i
COC(=O)[C@H](Cc1ccccc1)NC(=O)NCCc1ccc(OC)cc1	i	nt	i	nt	i	i
O=C(Cn1nnc(-c2ccc(Cl)cc2)n1)NCc1ccco1	i	i	i	i	i	i
CCCCN(C(=O)c1cccc(S(=O)(=O)N(C)c2ccc(C)cc2)c1)c1c(N)n(CCCC)c(=O)[nH]c1=O	i	nt	nt	nt	nt	nt
CCOc1ccc2nc(NC(=S)NCc3ccccc3)sc2c1	nt	i	i	i	i	71.9
COc1cc(CNCCc2ccccc2)cc(Br)c1OCC(=O)Nc1ccccc1C	i	i	i	i	i	66.2
C#CCOCCOCCOCCNc1nc(N2CCN(C(=O)[C@H](CCCCN)n3cc(CN)nn3)CC2)nc(N2CCN(C(=O)[C@H](CCCN=C(N)N)n3cc(C(N)[C@H](C)CC)nn3)CC2)n1 (some centres not stated)	i	nt	nt	nt	nt	nt
COc1ccc(S(=O)(=O)n2nc(OC(=O)c3ccco3)cc2N)cc1	71	i	i	i	i	i
COC(=O)c1ccc(CC(=O)c2ccc(O)cc2O)o1	i	i	i	i	i	63.7
O=C(/C=C/c1cccc(O)c1)c1cccnc1	i	i	i	i	i	i
CCOC(=O)NC(Nc1sc2c(c1C(N)=O)CCCC2)(C(=O)OCC)C(F)(F)F (configuration not stated)	i	i	i	i	i	72.9
COC(=O)c1cc(N=CC2=C(O)CC(C)(C)CC2=O)cc(C(=O)OC)c1	i	i	i	i	29.6	i
SMILES	HDAC3 inhib	p97 inhibitor	UBC9 SUMO inh	G6PDH counter	PfM18AAP inh	PHOSPHO1 block
O=C(Oc1ccc[nH]c1=O)c1cc([N+](=O)[O-])cc([N+](=O)[O-])c1	i	i	98	nt	30	i
Cc1cccc(OCC(=O)Nc2nonc2NC(=O)COc2cccc(C)c2)c1	i	i	nt	nt	i	nt
O=C(O)c1ccc(Cl)c2c1C1C=CCC1C(c1ccccn1)N2 (configuration not stated)	i	i	i	i	i	83
COC(=O)CSC1=C(C#N)C(c2ccc(C)cc2)C2=C(CCCC2=O)N1 (configuration not stated)	i	i	i	i	30	i
COc1cccc(/C=N/NC(=O)c2cc3cc([N+](=O)[O-])ccc3s2)c1O	i	i	i	i	i	83
CS(=O)(=O)Nc1ccc(-c2cc(/C=C3\SC(N)=NC3=O)c[nH]c2=O)cc1	i	nt	i	nt	i	i
CCN=c1scc(-c2ccco2)n1/N=C/c1ccc(OC)c(O)c1	i	i	i	i	i	i
CCN(CC)c1ccc(NC(=O)COc2ccc(C)cc2)cc1	i	i	i	i	i	81
Cc1cc(C(=O)Nc2ccc([N+](=O)[O-])cn2)cs1	i	nt	i	nt	i	i
O=C1OC(c2ccccc2)=N/C1=C\C=C\c1ccco1	41	i	i	i	i	i
COc1cccc2c1C(=O)c1ccc3ccccc3c1C2=O	i	i	i	i	i	87
COc1ccc(-c2oc(=O)n(C)c2-c2ccc(OC)cc2)cc1	i	nt	i	nt	i	61
COc1ccc(/C=C/C(=O)NC(=S)NNC(=O)Cc2cccs2)cc1	i	i	i	i	i	95.7
CCCCNC(=O)Oc1c(Br)cc2sc(=O)oc2c1Br	i	i	i	nt	30	i
Cc1cc(NC(=O)CN2C(=O)CCSc3ccccc32)no1	i	i	i	i	i	i
CCOC(=O)CSc1nc2cc(C(=O)OC)ccc2c(=O)n1CCN1CCOCC1	i	i	i	i	i	70
Cc1ccc(C)c(OCC(=O)Nc2nonc2NC(=O)COc2cc(C)ccc2C)c1	i	i	56.7	i	i	i
O=C1C([N+](=O)[O-])=C(O)c2cccc3cccc1c23	i	nt	i	nt	32	i
CC(CN1CCN(C)CC1)OC(=O)c1cccc(F)c1 (configuration not stated)	i	nt	i	nt	i	i
O=C(C1CCN(S(=O)(=O)c2ccc(Br)s2)CC1)N1CCCCC1	i	nt	i	nt	i	i
COc1ccc(-n2cccc2/C=C2\C(=N)N3N=C(C(C)C)SC3=NC2=O)cc1	i	i	i	i	i	i
S=C(NCCNC(=S)Nc1ccccc1)Nc1ccccc1	i	nt	i	nt	i	i
O=C(Nc1cccc(C(=O)N2CCCCC2)c1)c1ccccc1Br	i	nt	i	nt	i	i
CCCN(CC(=O)Nc1ccccc1C)C(=O)c1ccc(C2SCCS2)cc1	80	nt	nt	nt	nt	nt
COCCN1C(=O)Cc2c1nc(N)c1c(N)nc(N3CCN(c4ccc(F)cc4)CC3)c(C#N)c21	i	i	93	i	i	i
SMILES	HDAC3 inhib	p97 inhibitor	UBC9 SUMO inh	G6PDH counter	PfM18AAP inh	PHOSPHO1 block
CCCOc1ccc(N)cc1N	i	i	i	i	i	65
Cc1ccc(C(=O)CSc2n[nH]c(C)n2)cc1	i	i	i	i	i	92
O=C(O)c1cc2cccc(S(=O)(=O)N3CCOCC3)c2cc1O	i	i	52	i	i	i
COc1ccc(/C=C/c2nnc(NC(=O)CSc3ccc(C)cc3)s2)cc1	nt	i	50.1	nt	i	i
O=C(CN1C(=O)NC2(CCOc3ccccc32)C1=O)NCc1ccccc1 (configuration not stated)	i	nt	nt	nt	nt	nt
Nc1c(C(=O)NCc2ccco2)c2nc3ccccc3nc2n1CCc1ccc(F)cc1	i	i	100	i	i	i
COc1cc(/C=C2/SC(=S)N(c3c(C)n(C)n(-c4ccccc4)c3=O)C2=O)ccc1O	i	i	i	i	32.9	i
CCOC(=O)c1sc2nc(N3CCOCC3)c3c(c2c1N)CCCC3	i	i	i	i	i	i
COc1ccc(-n2c(SC3CCOC3=O)nc3ccccc3c2=O)cc1OC (configuration not stated)	i	i	i	i	i	66
Cc1nc(-c2ccc3c(c2)OCCCO3)cs1	40.8	i	i	nt	i	i
